Measured values: PubChem BioAssay (NCATS)
Unmarked numbers belong to inactive results. Inconclusive results are not listed. Active and inactive are the calls of the source. Unless noted, calls come from the whole dose curve; as a rule, active = well fitted curve in either direction with a large enough effect (not every such curve was filed as active); inconclusive = small, poorly fitted or top-dose-only effect, or another doubt; inactive = flat fitted curve, though single readings scatter.

Assays:
[1] = biological target: Lysosomal acid glucosylceramidase (Homo sapiens) (UniProt P04062); experiment: Glucocerebrosidase-p2 (AID 348; in the data active = potency below about 10 µM; note: potency is the fitted concentration of half-maximal effect); settings: purified GBA, blue fluorogenic substrate, 40 min
Lysosomal acid glucosylceramidase (Homo sapiens), sequence (P04062 whole entry, looked up): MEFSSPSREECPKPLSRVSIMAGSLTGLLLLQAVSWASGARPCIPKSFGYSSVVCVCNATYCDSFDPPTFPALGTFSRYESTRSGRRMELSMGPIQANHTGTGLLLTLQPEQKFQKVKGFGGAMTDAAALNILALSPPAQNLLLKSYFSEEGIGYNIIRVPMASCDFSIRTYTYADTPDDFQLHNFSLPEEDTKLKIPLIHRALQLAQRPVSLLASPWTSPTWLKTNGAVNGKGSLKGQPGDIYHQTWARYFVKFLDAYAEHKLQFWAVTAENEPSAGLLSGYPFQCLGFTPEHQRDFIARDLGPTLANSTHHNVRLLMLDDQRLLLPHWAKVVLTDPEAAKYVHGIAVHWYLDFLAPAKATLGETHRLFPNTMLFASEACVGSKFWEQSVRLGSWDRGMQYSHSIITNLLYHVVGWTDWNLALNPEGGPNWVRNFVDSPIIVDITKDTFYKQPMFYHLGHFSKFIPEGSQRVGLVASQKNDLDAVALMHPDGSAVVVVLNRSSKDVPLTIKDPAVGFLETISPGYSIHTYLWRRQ
Summary of the method: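 Compounds titrated from 0.6 nM upwards against 0.2 nM enzyme in pH 5.9 citric acid/KH2PO4, taurocholate, tween-20; blue fluorogenic substrate 80 uM, 40 min room temperature, stopped and read Ex 365/Em 440 for AC50.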

[2] = AP1 Signaling Pathway (AID 357); settings: ME-180 AP-1-bla reporter, EGF-induced, beta-lactamase ratio, 5 h; at 7.69 µM (top of the series) unless noted;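 note: ME-180 reporter cells stimulated with EGF at its EC50 level; % is set by controls: 0 for no effect and ±100 for the full control effect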
Summary of the method: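 Modulation of EGF-driven AP-1 transcription was assessed with a beta-lactamase reporter in ME-180 cells. Compound and EC50 EGF were co-incubated 5 hours at 37 °C before 2.5-hour CCF4 loading at room temperature and dual-emission reading.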

[3] = biological target: Cytochrome P450 1A2 (Homo sapiens) (UniProt P05177); experiment: p450-cyp1a2 (AID 410; calls by dose curve; note: potency is the fitted concentration of half-maximal effect;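 for activity change, negative = inhibition: -100% = full effect of reference inhibitor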); settings: recombinant CYP1A2, luciferin-ME demethylation, luminescence; series mostly up to 11.4 µM
Cytochrome P450 1A2 (Homo sapiens), sequence (P05177 whole entry, looked up): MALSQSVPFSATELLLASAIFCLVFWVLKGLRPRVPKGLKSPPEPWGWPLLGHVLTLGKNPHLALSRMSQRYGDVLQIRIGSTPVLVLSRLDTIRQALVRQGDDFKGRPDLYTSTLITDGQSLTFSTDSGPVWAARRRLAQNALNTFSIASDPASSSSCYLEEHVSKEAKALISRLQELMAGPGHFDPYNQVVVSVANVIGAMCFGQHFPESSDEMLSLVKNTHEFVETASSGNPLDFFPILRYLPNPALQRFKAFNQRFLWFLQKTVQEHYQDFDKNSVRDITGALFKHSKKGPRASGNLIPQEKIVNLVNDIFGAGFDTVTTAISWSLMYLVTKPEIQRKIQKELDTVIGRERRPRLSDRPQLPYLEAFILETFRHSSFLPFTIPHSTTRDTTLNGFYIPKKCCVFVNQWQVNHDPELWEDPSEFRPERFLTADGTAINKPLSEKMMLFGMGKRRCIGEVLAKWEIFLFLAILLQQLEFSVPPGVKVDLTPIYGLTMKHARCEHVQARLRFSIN
Summary of the method: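 Luminescent readout of luciferin formed from Luciferin-ME by human CYP1A2; data normalized against complete inhibition by 57 uM furafylline. Enzyme 20nM, substrate 100uM at Km, 100mM KPO4 buffer, 60 min reaction at room temperature.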

[4] = NFAT Signaling Pathway (AID 444); settings: Jurkat NFAT-bla M1, carbachol, beta-lactamase ratio, 5 h; at 7.69 µM (top of the series) unless noted;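 note: carbachol stimulus at about its EC50 of 1 µM final; % is set by controls: 0 for no effect and ±100 for the full control effect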
Summary of the method: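 Jurkat cells carrying an NFAT-driven β-lactamase reporter and co-transfected muscarinic M1 receptor were treated with compound plus carbachol (1 uM final, an EC50 level) for 5 h at 37 °C. CCF4 loading followed for 1 h at RT; 460/530 nm ratio gave %activity.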

[5] = Stat Signaling Pathway (AID 446); settings: ME-180 SIE beta-lactamase reporter, IL-6 stimulated, 5 h; at 7.69 µM (top of the series) unless noted;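 note: ME-180 cervical cancer cells given 40 pM IL-6 alongside compound; SIE-controlled beta-lactamase reporter measured as 460/530 nm FRET emission ratio; % is set by controls: 0 for no effect and ±100 for the full control effect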
Summary of the method: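 Screening format detects activators and inhibitors alike: ME-180 SIE-bla cells stimulated at 40 pM IL-6 for 5 hrs with compound, then dual-emission beta-lactamase read at 405 nm excitation.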

[6] = biological target: Glucocorticoid receptor (Homo sapiens) (UniProt P04150); experiment: GR-GFP Redistribution (AID 450;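 active = compounds whose dose series gives a full or clear partial fitted curve of increased nuclear translocation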; note: potency is the fitted concentration of half-maximal effect); settings: U2OS GR-GFP nuclear translocation, laser cytometry, 2 h
Glucocorticoid receptor (Homo sapiens), sequence (P04150 whole entry, looked up, the tested form may be a part): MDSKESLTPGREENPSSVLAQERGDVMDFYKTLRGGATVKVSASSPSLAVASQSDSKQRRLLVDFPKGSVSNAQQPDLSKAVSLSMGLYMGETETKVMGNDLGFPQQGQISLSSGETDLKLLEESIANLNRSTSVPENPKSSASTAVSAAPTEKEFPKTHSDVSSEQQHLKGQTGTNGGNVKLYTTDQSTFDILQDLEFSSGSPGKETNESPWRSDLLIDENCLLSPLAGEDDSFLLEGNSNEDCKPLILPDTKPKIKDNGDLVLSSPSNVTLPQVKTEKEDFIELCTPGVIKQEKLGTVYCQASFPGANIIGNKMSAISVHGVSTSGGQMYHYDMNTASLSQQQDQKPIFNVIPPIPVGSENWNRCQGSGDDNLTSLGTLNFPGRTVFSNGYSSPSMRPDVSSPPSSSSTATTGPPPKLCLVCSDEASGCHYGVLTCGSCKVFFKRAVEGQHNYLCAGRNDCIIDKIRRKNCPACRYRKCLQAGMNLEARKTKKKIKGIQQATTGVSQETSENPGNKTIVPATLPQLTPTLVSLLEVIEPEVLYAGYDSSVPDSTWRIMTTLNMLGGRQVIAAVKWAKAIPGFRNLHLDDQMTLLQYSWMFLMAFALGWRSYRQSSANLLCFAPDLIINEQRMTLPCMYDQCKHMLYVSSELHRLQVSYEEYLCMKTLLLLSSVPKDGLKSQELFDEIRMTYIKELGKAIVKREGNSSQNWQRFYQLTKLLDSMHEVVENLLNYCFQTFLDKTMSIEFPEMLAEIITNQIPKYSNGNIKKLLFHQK

[7] = biological target: Glucocorticoid receptor (Homo sapiens) (UniProt P04150); experiment: GR-EFC Redistribution (AID 451; calls by dose curve; note: potency is the fitted concentration of half-maximal effect); settings: CHO-K1 GR-EFC translocation, beta-gal luminescence, 2 h
Summary of the method: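 CHO-K1 cells stably expressing nuclear-localized β-gal enzyme acceptor and GR fused C-terminally to the enzyme donor fragment; ligand-driven nuclear translocation restores β-gal by complementation. Compounds titrated up to 46 uM final, 2 h at 37 °C; luminescence read.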

[8] = biological target: Mitogen-activated protein kinase 10 (Mus musculus) (UniProt Q61831); experiment: JNK3 AlphaScreen Assay (AID 530); settings: JNK3 lysate, c-Jun phosphorylation; series mostly up to 11.4 µM;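 note: kinase came from lysate of stimulated human HepG2 cells; signal reports phosphorylation of biotinylated GST-cJun 1-79 at Ser73 with 10 µM ATP; % is set by controls: 0 for no effect and ±100 for the full control effect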
Summary of the method: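 Inhibitors reduce antibody binding to phosphorylated biotin-cJun, lowering AlphaScreen luminescence. Lysates from HepG2 cells pre-activated by IL-1beta plus TNF-alpha supplied JNK3; compounds were titrated.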

[9] = biological target: 3',5'-cyclic-AMP phosphodiesterase 4B (Homo sapiens) (UniProt Q07343); experiment: qHTS Assay for Inhibitors of PDE-IV (AID 607; active = well fitted activation curve with a large enough effect in the main read-out, with a control signal flat, not every such curve was filed as active; note: % of control where 0% means no effect); settings: HEK293 ACTOne CNG channel cells, membrane potential fluorescence; series mostly up to 22.9 µM
3',5'-cyclic-AMP phosphodiesterase 4B (Homo sapiens), sequence (Q07343 whole entry, looked up): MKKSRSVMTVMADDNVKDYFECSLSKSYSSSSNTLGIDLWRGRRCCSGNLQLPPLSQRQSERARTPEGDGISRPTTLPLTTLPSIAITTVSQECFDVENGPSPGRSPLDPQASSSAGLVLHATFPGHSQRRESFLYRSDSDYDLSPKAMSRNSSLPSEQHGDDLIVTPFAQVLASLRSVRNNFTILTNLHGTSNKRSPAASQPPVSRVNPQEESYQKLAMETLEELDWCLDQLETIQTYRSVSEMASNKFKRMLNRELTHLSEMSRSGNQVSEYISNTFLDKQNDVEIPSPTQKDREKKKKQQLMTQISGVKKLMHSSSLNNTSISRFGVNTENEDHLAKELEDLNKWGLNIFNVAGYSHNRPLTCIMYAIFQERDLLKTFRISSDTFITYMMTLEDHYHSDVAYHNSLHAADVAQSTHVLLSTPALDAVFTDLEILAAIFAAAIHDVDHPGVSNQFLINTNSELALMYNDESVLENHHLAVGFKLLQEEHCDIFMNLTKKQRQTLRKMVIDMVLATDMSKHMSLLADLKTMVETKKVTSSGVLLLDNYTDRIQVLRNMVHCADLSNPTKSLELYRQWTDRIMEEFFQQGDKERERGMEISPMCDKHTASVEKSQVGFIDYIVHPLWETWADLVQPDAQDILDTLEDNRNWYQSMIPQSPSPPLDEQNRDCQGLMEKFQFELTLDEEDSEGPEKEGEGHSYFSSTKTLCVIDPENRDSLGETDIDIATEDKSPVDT
Summary of the method: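 The readout is membrane depolarisation from a cAMP-sensing CNG channel, detected with a potential dye at ex 535/em 590. Cells were HEK293-derived (endogenous PDE-IV) at 1000 cells/well, titrated up to 22.9 uM final.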

Compound	Potency [1]	activity change, negative = inhibition [2]	Potency [3]	activity change, negative = inhibition [4]	activity, negative = inhibition [5]	Potency [6]	Potency [7]	Potency [8]	Potency [9]	activity change, negative = inhibition [3]
NCCCc1ccc2oc3ccccc3c2c1	> 11.4 µM	19.9%	0.0316 µM (active)	14.4%	0.365%	> 46 µM	> 9.22 µM	inactive	inactive	–
O=C(O)c1nn(-c2ccc(Cl)cc2)c2c1C(=O)c1ccccc1C2=O	> 11.4 µM	-2.08%	0.251 µM (active)	-17.6%	2.2%	> 46 µM	> 9.22 µM	inactive	inactive	–
C(=Nc1cnc2ccccc2c1)c1ccc2ccccc2n1	> 11.4 µM	-2.4%	3.98 µM (active)	3.2%	-6.04%	> 46 µM	> 9.22 µM	inactive	inactive	–
Cc1cc(Cc2c(C)c(C)c(Cc3cc(C)cc(C(C)(C)C)c3O)c(C)c2C)c(O)c(C(C)(C)C)c1	> 11.4 µM	-8.57%	–	14.4%	6.62%	> 46 µM	> 9.22 µM	inactive	inactive	5% [at 2.29 µM]
Clc1ccccc1C(Nc1cnccn1)Nc1cnccn1	> 11.4 µM	8.81%	–	6.25%	-2.8%	> 46 µM	> 9.22 µM	inactive	inactive	-18% [at 2.29 µM]
O=C(O)COc1c(Cl)cc(Cl)c2cccnc12	> 11.4 µM	6.1%	–	1.63%	-0.716%	> 46 µM	> 9.22 µM	inactive	inactive	-1.3% [at 2.29 µM]
OCCn1cnc2c(SCc3ccccc3)ncnc21	> 11.4 µM	-4.68%	3.16 µM (active)	1.04%	-1.73%	> 46 µM	> 9.22 µM	inactive	inactive	–
Cc1ccc(-[n+]2cc(=O)o[nH]2)cc1	> 11.4 µM	4.74%	3.98 µM (active)	-24.7%	12.6%	> 46 µM	> 9.22 µM	inactive	inactive	–
CN(C)CCOC(=O)c1ccc(N)cc1	> 11.4 µM	4.6%	inactive	-0.262%	-3.48%	> 46 µM	> 9.22 µM	inactive	inactive	–
C[C@H](CCC(=O)O)[C@H]1CC[C@]2(C)[C@@H]3C(=O)C[C@H]4C(C)(C)[C@@H](O)CC[C@]4(C)[C@H]3C(=O)C[C@@]12C	> 11.4 µM	4.2%	inactive	21.4%	8.37%	> 46 µM	> 9.22 µM	inactive	inactive	–
O=S(O)O.O=S(O)O.[Co].[NH2-].[NH2-].[NH2-].[NH2-]	> 11.4 µM	-7.83%	inactive	15.9%	26%	> 46 µM	> 9.22 µM	inactive	inactive	–
O=C(O)[C@H]1[C@H](C(=O)O)[C@H](C(=O)O)C[C@@H]1C(=O)O	> 11.4 µM	-1.4%	inactive	2.63%	4.24%	> 46 µM	> 9.22 µM	inactive	inactive	–
NCOC(=O)Cc1ccc(Br)cc1	> 11.4 µM	2.56%	0.2 µM (active)	11%	5.96%	> 46 µM	> 9.22 µM	inactive	inactive	–
O=C(O)[C@@H]1[C@@H](C(=O)NCc2ccccn2)[C@@H]2C=C[C@@H]1O2	> 11.4 µM	-9.66%	–	-3.89%	-3.58%	> 46 µM	> 9.22 µM	inactive	inactive	-0.1% [at 2.29 µM]
CN(CC(=O)O)CC(=O)O	> 11.4 µM	-6.97%	–	11.1%	2.4%	> 46 µM	> 9.22 µM	inactive	inactive	-5.9% [at 2.29 µM]
NCC(=O)Nc1ccccc1	> 11.4 µM	4.23%	2.51 µM (active)	1.46%	4.18%	> 46 µM	> 9.22 µM	inactive	inactive	–
Cc1cc([N+](=O)[O-])c(C)c(Br)c1C	> 11.4 µM	3.15%	1 µM (active)	-7.3%	6.97%	> 46 µM	> 9.22 µM	inactive	inactive	–
O=C(O)/C(=C\c1ccc(O)cc1)c1cccc2ccccc12	> 11.4 µM	1.02%	inactive	2.46%	-8.2%	> 46 µM	> 9.22 µM	inactive	inactive	–
N[C@@H](CSCc1ccc(I)cc1)C(=O)O	> 11.4 µM	-1.51%	–	0.82%	10.1%	> 46 µM	> 9.22 µM	inactive	inactive	-12% [at 2.29 µM]
CCc1c(O)c2c(c(O)c1C(C)=O)C(=O)c1c(cc(O)c(C(=O)O)c1C(=O)O)C2=O	> 11.4 µM	-2.41%	inactive	15.1%	5.45%	> 46 µM	> 9.22 µM	inactive	inactive	–
CC(C)(CC(=O)Nc1ccccc1)C(=O)O	> 11.4 µM	-3.37%	inactive	-4.05%	2.37%	> 46 µM	> 9.22 µM	inactive	inactive	–
Cc1cc2ccc(OC(=O)c3ccc(N=C(N)N)cc3)cc2oc1=O	> 11.4 µM	5.35%	2.51 µM (active)	-22.4%	-1.77%	> 46 µM	> 9.22 µM	inactive	inactive	–
Nc1ccc(C(=O)C[C@H](N)C(=O)O)cc1O	> 11.4 µM	8.27%	inactive	-4.19%	6.37%	> 46 µM	> 9.22 µM	inactive	inactive	–
O=C(O)Cc1cccnc1	> 11.4 µM	8.81%	inactive	15.8%	3.03%	> 46 µM	> 9.22 µM	inactive	inactive	–
Nc1nc(N)c(CCCCc2ccccc2)c(N)n1	> 11.4 µM	17.9%	–	2.59%	1.49%	> 46 µM	> 9.22 µM	inactive	inactive	-0.2% [at 2.29 µM]
O=C1[C@@H]2[C@@H]3C=C[C@H]([C@@H]2C(=O)N1CN1CCSCC1)[C@@H]1[C@@H]2C(=O)N(CN4CCSCC4)C(=O)[C@@H]2[C@H]31	> 11.4 µM	11.7%	inactive	5.4%	-1.73%	> 46 µM	> 9.22 µM	inactive	inactive	–
COc1cc(N=C(N)N=C(N)N)c2ncccc2c1	> 11.4 µM	-8.09%	0.398 µM (active)	3.48%	-1.33%	> 46 µM	> 9.22 µM	inactive	inactive	–
C/C(=N/NC1=NCCN1)c1cn(C2=NCCN2)nc1C	> 11.4 µM	6.21%	–	-15.6%	1.37%	> 46 µM	> 9.22 µM	inactive	inactive	-13.9% [at 2.29 µM]
CC[C@@H](CS(=O)(=O)O)[N+](=O)[O-]	> 11.4 µM	7.92%	inactive	19.9%	10.6%	> 46 µM	> 9.22 µM	inactive	inactive	–
